# Screening results from PubChem.
# Htt clearance = compounds clearing mutant huntingtin protein; HeLa Exon1htt(103Q)mCFP, aggregate imaging; zero = plate's median compound well; inhibition, % at 1.5 µM; 47,000 compounds, 0.42% hits; AID 853;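 active means inhibition of aggregate fluorescence above about 70%, also judged a hit by eye on the cell image, limit read from the data, passing the limit was not always enough; inconclusive means no rule stated for this call; inactive means not judged a hit on image review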;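 further: cells exposed to compound for three days before fixation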
# Abs 340nm = absorbance at 340 nm. compound absorbance at 340 nm, fold over control. fold change at 10 µM. 65,000 tested, under 10 active;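 active means at 10 µM dose, initial 340 nm absorbance at least 2 fold that of control wells; inactive means change under 2 fold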;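 further: initial absorbance extrapolated from kinetic A340 decline of NADH oxidation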
# M1 ag = M1 muscarinic receptor agonism; CHO-M1 cells, Fluo-4 calcium fluorescence, agonist mode; stronger effect = higher value; B-score at 10 µM; 64,000 compounds, 3% hits; AID 626;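 active means fluorescence rise, raw or as B-score row- and column-corrected plate score, outside the 99.7% band of its plate's samples, either direction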
# Fluor 339 460 = intrinsic fluorescence of library compounds, ex339/em460 – biochemical, MLSMR library, data from DPM-DC assay, artefact control, profiling panel. AID 709. compound autofluorescence, ex339/em460 nm, NADH buffer; stronger effect = higher value; 1 = no-compound wells, NADH background. 65,000 compounds, 5.5% hits. fluorescence fold increase at 10 µM;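 active means at 10 µM, mean starting fluorescence two-fold or more over control wells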;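 further: signal is the first read of a kinetic run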
# NADH enzymes = inhibition of NAD/NADH coupling enzymes, library profiling; AID 774; IC50, µM (titrated, usually from 10 µM); 65,000 compounds, 0.02% hits; coupled PK/LDH NADH assays, four targets;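 active means single-dose screening hits from any of four coupled enzyme assays that gave an IC50 when retested across doses; inconclusive means no clear call, values can overlap the other calls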;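 further: the DPM-DC format reads NADH fluorescence rather than 340 nm absorbance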
# M1 antag = M1 muscarinic receptor (rat) antagonism; P08482; CHO-M1 cells, Fluo-4 calcium, ACh EC80 antagonist mode; stronger effect = lower value; B-score at 10 µM; 64,000 compounds, 3.4% hits; AID 628;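 active means calcium fluorescence response, raw or row-and-column corrected B-score, differing from the plate sample mean either way at a set confidence level, mostly lower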
# Target sequence (P08482 whole entry, looked up): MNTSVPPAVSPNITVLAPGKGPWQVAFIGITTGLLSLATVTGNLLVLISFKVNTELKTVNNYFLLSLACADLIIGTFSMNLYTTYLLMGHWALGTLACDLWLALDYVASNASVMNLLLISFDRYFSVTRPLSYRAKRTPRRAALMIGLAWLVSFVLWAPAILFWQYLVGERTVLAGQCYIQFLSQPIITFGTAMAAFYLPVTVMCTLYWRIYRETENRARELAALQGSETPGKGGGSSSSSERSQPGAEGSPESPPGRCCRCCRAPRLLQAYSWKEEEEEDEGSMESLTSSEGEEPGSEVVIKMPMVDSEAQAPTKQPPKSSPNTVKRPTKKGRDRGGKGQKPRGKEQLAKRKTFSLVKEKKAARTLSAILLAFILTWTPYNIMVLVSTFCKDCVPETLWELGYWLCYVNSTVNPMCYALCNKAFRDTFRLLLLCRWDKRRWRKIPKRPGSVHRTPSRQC
# M1 ag confirm = confirmation of rat M1 muscarinic receptor agonists. shares compounds with M1 ag. CHO-M1 cells, Fluo-4 calcium fluorescence, agonist mode; actives lie on both sides. fluorescence change (max-min) at 10 µM. 1,700 compounds, 19% hits;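 active means fluorescence change differs from the solvent-only DMSO control mean at a set confidence level in both duplicate runs; inconclusive means differs from solvent-only control mean in just one of two runs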;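 further: an EC20 dose of acetylcholine follows compound addition during the same imaging run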
# M4 agonist ctr = activates rat M4 receptor in counter-screen for M1 agonists | fluorescence change (max-min) at 10 µM | shares compounds with M1 ag | 1,700 compounds, 9% hits | CHO M4/Gqi5 cells, Fluo-4 calcium fluorescence, agonist mode; actives lie on both sides;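 active means fluorescence change differing from the plate's solvent-only control wells at 99.7% confidence in both duplicates, whether higher or lower; inconclusive means differs from solvent controls in only one of two duplicates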
# Numbers stand for hits; i = inactive; ? = inconclusive; nt = not tested or not shown. Shown are actives, neighbours in structure and some others; about 9.3% of the full set was active somewhere.
SMILES,Htt clearance,Abs 340nm,M1 ag,Fluor 339 460,NADH enzymes,M1 antag,M1 ag confirm,M4 agonist ctr
COC(=O)c1cccc(C(=O)Nc2cnc3ccccc3c2)n1,i,i,3.7,i,i,i,i,?
O=[n+]1c2c(n([O-])c3cc(F)c(N4CCCC4)cc31)CCC2,i,i,92,i,i,i,632,549
CC(=O)c1sc2nc(-c3cccs3)cc(C(F)(F)F)c2c1N,i,i,98,i,i,i,123,i
Cc1cc(C(=O)OCC(=O)NC2CCS(=O)(=O)C2)c(C)n1-c1ccccc1 (configuration not stated),nt,i,i,i,i,i,nt,nt
CCCOc1nc2c(c(=O)n(C)c(=O)n2C)n1Cc1cccc2ccccc12,i,i,3.6,i,i,i,?,i
CCCN(CCC)c1nc2ccccc2nc1C(C#N)C(=O)OC(C)COC (configuration not stated),nt,i,i,i,i,i,nt,nt
COc1ccc2c(c1)CCc1c(C(=O)N3CCOCC3)noc1-2,i,i,i,i,i,i,nt,nt
CN1CCN(c2ncnc3c2cnn3-c2ccc(Cl)cc2)CC1,nt,i,2.9,i,i,i,?,i
CC(=O)c1cccc(NC(=O)COc2ccc(S(=O)(=O)N3CCCCC3)cc2)c1,i,i,i,i,i,i,nt,nt
c1ccc(Cc2nn3c(Cn4nnc5ccccc54)nnc3s2)cc1,i,i,i,i,i,i,nt,nt
N#CCSc1nnc(Cc2ccc3c(c2)OCO3)o1,i,i,i,i,i,i,nt,nt
CCN(CC)c1nc2ccccc2nc1C(C#N)C(=O)NCCCOC (configuration not stated),nt,i,5,2.4,i,i,i,i
C=C(C)c1nc(N)nc(N)n1,i,i,i,i,i,i,nt,nt
CCC(C)(C)n1nnnc1CN(Cc1cc2cc(OC)ccc2[nH]c1=O)C1CCCC1,nt,i,2.6,i,i,i,i,i
Cn1c(NC(=O)Cc2ccc(F)cc2)cc(=O)n(C)c1=O,nt,i,i,i,i,i,nt,nt
COC(=O)c1ccc(-c2ccco2)n1Cc1nc(-c2ccc(OC)c(OC)c2)oc1C,nt,i,1.8,i,i,i,i,i
O=C(Nc1ccccc1)NC1(C(=O)NCCCN2CCOCC2)CCCCC1,nt,i,4,i,i,i,?,i
Cc1ccccc1OCc1nc(-c2ccccc2)no1,i,i,-2.4,i,i,i,i,i
CS/C(=N\S(=O)(=O)c1cccs1)NC(=O)CSc1nc2ccccc2s1,i,i,i,i,i,i,nt,nt
O=C(O)COc1ccccc1C1C2C(=O)N(c3ccc(F)cc3)C(=O)C2ON1c1ccccc1 (configuration not stated),nt,i,i,i,i,i,nt,nt
Cc1cc(C)n(-c2c(F)c(F)c(CN3CCOCC3)c(F)c2F)n1,nt,i,i,i,i,i,nt,nt
CC12CCC(C(=O)NCc3ccc4c(c3)OCO4)(C(=O)C1=O)C2(C)C (configuration not stated),i,nt,nt,nt,nt,nt,nt,nt
COc1ccc(C2=CC(c3c(C)nn(-c4ccccc4)c3Cl)n3nnnc3N2)cc1OC (configuration not stated),nt,i,5.5,i,i,i,i,i
COC(=O)Cc1cc(=O)[nH]c(/N=C(/NC(=O)c2ccccc2)Nc2ccccc2C)n1,nt,i,i,i,i,i,nt,nt
COc1ccccc1S(=O)(=O)Cc1ccc(C(=O)N2CCN(c3ccc(C)cc3)C(C)C2)o1 (configuration not stated),nt,i,i,i,i,i,nt,nt
SMILES,Htt clearance,Abs 340nm,M1 ag,Fluor 339 460,NADH enzymes,M1 antag,M1 ag confirm,M4 agonist ctr
O=C(Cc1cccs1)N1CCN(c2nc(-c3ccc(Cl)cc3)cs2)CC1,i,i,3.5,i,i,i,-28,i
CCOc1ccc2nc(NCCNC(=O)Nc3cccc(C)c3)c(C#N)cc2c1,nt,i,i,i,i,i,nt,nt
Nc1nc(CSc2n[nH]c(-c3ccccc3)n2)nc(Nc2ccccc2)n1,nt,i,2.2,i,i,i,-42,i
N#CNC1=NCN(Cc2ccccc2)CN1,i,i,i,i,i,i,nt,nt
Cc1cc2n(n1)C(c1cn(-c3ccccc3)nc1C)Nc1c(C)cccc1-2 (configuration not stated),i,nt,nt,nt,nt,nt,nt,nt
CCn1cnc2sc(C(=O)N(Cc3ccc(N(C)C)cc3)Cc3ccco3)c(C)c2c1=O,nt,i,12,i,i,i,i,?
CCCCCC(=O)Nc1ccc(N2CCN(S(C)(=O)=O)CC2)cc1,nt,i,-2.3,i,i,i,i,i
CC(C(=O)OCc1nnc(-c2ccccc2)o1)N1C(=O)c2ccccc2C1=O (configuration not stated),nt,i,-2.2,i,i,i,i,i
COc1ccc(Cl)cc1NC(=O)CN1CCC(n2nnc3ccccc32)CC1,nt,i,nt,i,i,nt,nt,nt
COCCn1c(-c2ccccc2)nc2oc3ccccc3c(=O)c2c1=O,nt,i,2.4,i,i,i,-25,-96
C=CCOC(=O)C1=C(C)OC(N)=C(C#N)C1c1c(C)nn(-c2ccccc2)c1Cl (configuration not stated),i,i,5.3,i,i,i,?,i
COc1ccc(CCNc2oc(COc3ccc(Br)cc3)nc2C#N)cc1OC,i,i,4.9,i,i,i,-24,-72
CC(=O)[C@H]1[C@@H]2C(=O)N(c3cccc(Cl)c3)C(=O)[C@@H]2[C@H]2c3ccccc3C=CN21,i,i,6.4,i,i,i,98,?
Nc1nc2n(n1)C(c1ccco1)CC(c1ccc(F)cc1)N2 (configuration not stated),nt,i,2.3,i,i,i,?,?
COc1cccc(NC(=O)N2CCC(N3CCCCC3)CC2)c1,nt,i,i,i,i,i,nt,nt
COc1ccccc1CC(=O)N1CCN(c2cccc(C(F)(F)F)c2)CC1,nt,i,i,i,i,i,nt,nt
COc1ccc(N2CCN(C(=O)c3ccc(NS(=O)(=O)c4ccc(F)c(F)c4)cc3)CC2)cc1,nt,i,2.3,i,i,i,i,i
Cc1ccc(S(=O)(=O)c2nc(-c3ccccc3)oc2NCCN2CCOCC2)cc1,i,i,i,i,i,i,nt,nt
O=C(c1ncc[nH]1)c1ccco1,nt,i,3.6,i,i,i,i,i
Cc1nc2ccc(NC(=O)c3c(-c4ccccc4)noc3C)cc2s1,nt,i,4.1,i,i,i,i,i
COC(=O)c1ccc(C2C(C(=O)Nc3ccc(C)cc3C)=C(C)Nc3ncnn32)cc1 (configuration not stated),nt,i,i,i,i,i,nt,nt
CCOc1ccc(C(=O)Nc2c(C(N)=O)oc3ccccc23)cc1,i,i,i,i,i,i,nt,nt
CCCS(=O)(=O)N1CCN(CC2CC3C=CC2C3)CC1 (configuration not stated),i,i,3.1,i,i,i,i,?
